Results reported in PubChem BioAssay AID2314 (National Center for Advancing Translational Sciences (NCATS), 2010).
“And” between values parts separate entries of the source, which are not always exact repeats. Equal values may be shown once. Out of some 300,000 compounds screened, about 37,000 (12%) were called active. This excerpt belongs to a sample that is enriched for actives. Unmarked numbers belong to inactive results. Rule as the data show it: active = max response mostly above about 13% (no sharp cut-off); inactive = mostly below about 14%.

Experiment: Cycloheximide Counterscreen for Small Molecule Inhibitors of Shiga Toxin; also: read at 38.3 µM for the half of the compounds with a filed dose; 0% is about no effect
Settings: cell reporter, cycloheximide protein synthesis inhibition counterscreen; active compounds read high

Q: Which max response does the source give for `CC(=O)c1ccc(NC(=O)C(C)N(C)CC(=O)Nc2ccccc2Cl)cc1` (configuration not stated) here?
A: The max response was 5.03%.

Q: Which max response does the source give for `C#C[C@]1(O)CC[C@H]2[C@@H]3CCC4=CC(=O)CC[C@@H]4[C@H]3CC[C@@]21CC` here?
A: Its max response is -12.5% and -2.99% and -5.94%.

Q: With `COc1ccc2oc(=O)c(C(=O)N3CCCC3)cc2c1` as the molecule, how does the max response read?
A: Its max response is -2.74%.

Q: Which max response does the source give for `CC(C)CC(=O)c1c[nH]c(C(=O)NCc2ccccc2)c1` here?
A: The max response was -3.39%.

Q: With `O=C(CSCc1ccccc1)Nc1ccccc1` as the molecule, how does the max response read?
A: Its max response is 54.4% (active).

Q: Which max response does the source give for `O=C(N/N=C/c1c(Cl)[nH]c2ccccc12)c1sc2ccccc2c1Cl` here?
A: The max response was 12.8% (active).

Q: Which max response does the source give for `COC(=O)C1(C)CC1(c1ccccc1)c1ccccc1` (configuration not stated) here?
A: Its max response is -2.76%.

Q: For `O=C(c1ccc(F)cc1)n1c(=S)nc2ccccn21`, which max response is on record?
A: Its max response is 53.4% (active).

Q: With `CN1CCN(C(=O)/C(=C\c2cccs2)NC(=O)c2cccs2)CC1` as the molecule, how does the max response read?
A: The max response was 8.48%.

Q: With `CCOC(=O)C1CCN(C(=O)COc2cccc3ccccc23)CC1` as the molecule, how does the max response read?
A: The max response was 21.6% (active).

Q: For `CCC(C)NC(=O)C1c2ccccc2C(=O)N1Cc1ccccc1` (configuration not stated), which max response is on record?
A: The max response was 7.68%.

Q: Which max response does the source give for `COc1cccc(CN(C)CC(O)COC(c2ccccc2)c2ccccc2C)c1` (configuration not stated) here?
A: Its max response is -4.62%.

Q: Which max response does the source give for `CC(NC(=O)COC(=O)C1CCN(S(=O)(=O)c2ccccc2C(F)(F)F)CC1)c1ccccc1` (configuration not stated) here?
A: Its max response is -0.765%.

Q: Which max response does the source give for `COc1ccccc1N1CCN(C(=O)C(=O)N/N=C/c2ccccc2F)CC1` here?
A: Its max response is -0.733%.

Q: With `CCCC(=O)N1CCC(CCC(=O)NC2CC2)CC1` as the molecule, how does the max response read?
A: The max response was 10.7%.

Q: With `N#CC(=C1CCCC1)c1nc(-c2ccc(Cl)cc2)cs1` as the molecule, how does the max response read?
A: Its max response is 27.6%.

Q: For `COc1ccc(NC(=O)C2CCN(S(=O)(=O)c3ccc4[nH]c(=O)oc4c3)CC2)c(OC)c1`, which max response is on record?
A: Its max response is -1.11%.

Q: With `O=C(CC1C(=O)NCCN1Cc1ccc(-c2ccccc2)cc1)NCC1CCOCC1` (configuration not stated) as the molecule, how does the max response read?
A: The max response was -0.46%.

Q: Which max response does the source give for `CCOC(=O)c1nnn(-c2nonc2-n2cccc2)c1CN1CCC(C(=O)OCC)CC1` here?
A: Its max response is -2.67%.

Q: For `N=C1C(c2nc3ccccc3[nH]2)=C(O)CN1NC(=O)c1c[nH]c2ccccc12`, which max response is on record?
A: The max response was 6.82%.

Q: With `O=C(Nc1ccc(S(=O)(=O)N2CCOCC2)cc1)c1ccc2ncsc2c1` as the molecule, how does the max response read?
A: Its max response is 43.1% (active).

Q: With `CS(=O)(=O)N(C(=O)NC(=O)NC1CCS(=O)(=O)C1)C1CCCCC1` (configuration not stated) as the molecule, how does the max response read?
A: The max response was -1.14%.

Q: With `COc1ccc(CC(=O)N/N=C/c2cc([N+](=O)[O-])cc(Br)c2O)cc1` as the molecule, how does the max response read?
A: Its max response is -2.73%.

Q: With `Cc1ccc(C(C(=O)NCC2CCCO2)N(C(=O)c2snc(C(N)=O)c2N)c2ccc(C(C)C)cc2)o1` (configuration not stated) as the molecule, how does the max response read?
A: The max response was 8.94%.

Q: For `CCn1c(=S)sc2c(=O)n(CC(=O)Nc3cccc(Br)c3)c(C)nc21`, which max response is on record?
A: Its max response is -2.2%.

Q: With `CC1CCN(S(=O)(=O)c2ccc3[nH]c(=O)ccc3c2)CC1` as the molecule, how does the max response read?
A: Its max response is 0.735%.

Q: With `Cc1ccnc(Nc2nc3ccccc3s2)n1` as the molecule, how does the max response read?
A: The max response was 55.1% (active).

Q: With `CCCOC(=O)C1=C(C)NC2=C(C(=O)C(C(=O)OC)C(C)C2)C1c1ccc(N(C)C)cc1` (configuration not stated) as the molecule, how does the max response read?
A: Its max response is 12.3%.

Q: With `CC(C)c1cc(C(=O)O)n[nH]1` as the molecule, how does the max response read?
A: The max response was 10.8%.

Q: With `Cc1ccc(C)c(N2CCN(C(=O)Cn3ncn4cccc4c3=O)CC2)c1` as the molecule, how does the max response read?
A: Its max response is -1.35%.

Q: With `C=CCN(CC=C)S(=O)(=O)c1ccc(C(=O)Nc2nc3c(s2)CCc2ccccc2-3)cc1` as the molecule, how does the max response read?
A: Its max response is -6.15%.

Q: With `O=C(COC(=O)c1ccccc1C(=O)c1ccccc1)c1ccco1` as the molecule, how does the max response read?
A: The max response was 8.15%.

Q: For `Cc1ccc(NC(=O)O/N=C/c2cccc([N+](=O)[O-])c2)cc1`, which max response is on record?
A: Its max response is 40.6% (active).

Q: With `CCCOc1ccc(NC(=O)C2OC3OC(C)(C)OC3C3OC(C)(C)OC23)cc1` (configuration not stated) as the molecule, how does the max response read?
A: The max response was 10.8%.

Q: Which max response does the source give for `Cc1nn(C(=O)c2ccoc2C)c(N)c1-c1ccccc1` here?
A: Its max response is 53.9% (active).

Q: With `Cc1cccc(-n2c(C)cc(/C=N\NC(=O)c3cccs3)c2C)c1` as the molecule, how does the max response read?
A: The max response was 56.1% (active).

Q: With `CC(=O)Nc1cccc(NC(=O)c2ccc3c(c2)CCN3S(C)(=O)=O)c1` as the molecule, how does the max response read?
A: Its max response is 2.48%.

Q: Which max response does the source give for `O=C(CN1CCCCCC1)Nc1ccc(S(=O)(=O)N2CCCCC2)cc1` here?
A: Its max response is -2.88%.

Q: For `C=CCNC(=O)/C=C/c1ccc(C(C)C)cc1`, which max response is on record?
A: Its max response is 57.7% (active).

Q: Which max response does the source give for `C=CCn1c(SCc2ccc(Cl)c(Cl)c2)nnc1C(CO)NC(=O)c1ccc(OC)cc1` (configuration not stated) here?
A: Its max response is 3.34%.

Q: With `COC(=O)COc1ccc2c(=O)c(Oc3ccccc3Br)coc2c1` as the molecule, how does the max response read?
A: The max response was 1.67%.

Q: For `Cn1cncc1COC(=O)c1ccc(Cl)cc1`, which max response is on record?
A: Its max response is 5.18%.

Q: Which max response does the source give for `CC(C)S(=O)(=O)c1csc(NC(=O)Nc2ccc(Cl)cc2)c1Cl` here?
A: The max response was 17.4% (active).

Q: Which max response does the source give for `Cc1cccc(-n2c(O)c(C=Nc3ccccc3N)c(=O)[nH]c2=O)c1` here?
A: Its max response is 39.4% (active).

Q: Which max response does the source give for `Cc1ccc(NC(=O)CN2CCc3ccccc3C2)cc1` here?
A: Its max response is 16.3% (active).

Q: With `CC(C)(C)c1cnnn1-c1ccc([N+](=O)[O-])cc1` as the molecule, how does the max response read?
A: The max response was 6.21%.

Q: For `CC(C)N1CCC(NC(=O)Nc2ccccc2)CC1`, which max response is on record?
A: The max response was -2.49%.

Q: Which max response does the source give for `CC(NC(=O)c1cc2cc(Cl)ccc2oc1=N)c1ccccc1` (configuration not stated) here?
A: Its max response is -1.94%.

Q: With `N#Cc1c(-c2ccccc2)nc(SCc2cccc(C(F)(F)F)c2)[nH]c1=O` as the molecule, how does the max response read?
A: Its max response is 4.14%.

Q: For `CC(C)(C)c1ccc(C(=O)N2CCN(CCNC(=O)C(=O)Nc3ccc(F)cc3)CC2)cc1`, which max response is on record?
A: The max response was 5.93%.

Q: Which max response does the source give for `O=C(CSc1nc2ccccc2o1)N/N=C/c1ccccc1C(=O)O` here?
A: Its max response is 13.7% (active).

Q: Which max response does the source give for `O=C(NCc1cccs1)C1CCN(S(=O)(=O)c2ccc(Cl)cc2)CC1` here?
A: The max response was 8.38%.

Q: Which max response does the source give for `CCC(C)n1c(-c2cc(OC)c(OC)c(OC)c2)nc2nc3ccccc3nc21` (configuration not stated) here?
A: Its max response is 5.57%.

Q: For `COc1ccc(NC(=O)c2sc(N)nc2-c2ccccc2)cc1`, which max response is on record?
A: The max response was 1.95%.

Q: With `CN(C)c1cccc(C(=O)N2CCC(n3nccc3NC(=O)C3CCOC3)CC2)c1` (configuration not stated) as the molecule, how does the max response read?
A: Its max response is 5.41%.

Q: With `CCOC(=O)c1ccc(NC(=O)CNC(=O)c2ccco2)cc1` as the molecule, how does the max response read?
A: Its max response is -0.716%.

Q: For `CC(C)OC(=O)c1ccc(COc2ccc3ccc(=O)oc3c2)o1`, which max response is on record?
A: Its max response is 22.4%.

Q: Which max response does the source give for `Cc1cccc(C(=O)N2CCC(c3nc4ccccc4s3)CC2)c1` here?
A: Its max response is -3.16%.

Q: Which max response does the source give for `O=C1CCC([N+](=O)[O-])C(c2ccccc2Br)N1` (configuration not stated) here?
A: The max response was -3.57%.

Q: Which max response does the source give for `CCOc1ccc(OCC)c(NC(=O)CSc2nnc(Cn3cnc4ccccc43)n2C)c1` here?
A: The max response was -0.798%.

Q: Which max response does the source give for `CCc1ccc(N(C(=O)c2csnn2)C(C(=O)NC2CCCCC2)c2cccnc2)cc1` (configuration not stated) here?
A: Its max response is 6.38%.

Q: Which max response does the source give for `CCc1ccccc1NC(=S)Nc1cc(OC)c(NC(=O)C(C)C)cc1OC` here?
A: Its max response is -6.46%.
